ChEMBL document CHEMBL1157539, “Thousands of chemical starting points for antimalarial lead identification” (Nature, 2010)

Tests used:
Type in all cases: functional
Plasmodium falciparum [1] = experiment: GSK_TCMDC: Inhibition of Plasmodium falciparum 3D7 in whole red blood cells, using parasite LDH activity as an index of growth. Test compounds present at 2uM
Plasmodium falciparum [2] = experiment: GSK_TCMDC: Inhibition of Plasmodium falciparum Dd2 in whole red blood cells, using parasite LDH activity as an index of growth. Test compounds present at 2uM
HepG2 = experiment: GSK_TCMDC: Percent inhibition of human HepG2 cell line. Test compounds present at 10uM.

| Compound | Inhibition (Plasmodium falciparum [1]) [%] | Inhibition (Plasmodium falciparum [2]) [%] | Inhibition (HepG2) [%] |
| --- | --- | --- | --- |
| O=C(O)C(F)(F)F.O=S(=O)(NCCN1CCCC1)c1ccc(-c2ccc(CNCc3ccccc3)cc2)cc1F | 83 | 39 | 35 |
| Cc1cc2c(cc1C(F)(F)F)N(C(=O)Nc1cnc(OCCN(C)C)c(C(F)(F)F)c1)CC2 | 88 | 25 | 28 |
| CCOc1ccc(N2C(N)=NC(N)=NC2(C)C)cc1.Cl | 95 | 0 | 10 |
| CN1CCC(C(=O)Nc2ccc(-c3cccc(-c4nc5cc(C(F)(F)F)ccc5[nH]4)c3)cc2)CC1 | 100 | 97 | 28 |
| COc1ccc2[nH]ccc(=NN=Cc3ccncc3)c2c1 | 99 | 95 | 4 |
| COc1cc2c(cc1OC)CC(NCc1ccc(-c3ccc4nc[nH]c4c3)cc1)C2.O=C(O)C(F)(F)F | 97 | 92 | 40 |
| N#Cc1cncc(-c2nc3c(N4CCC(Cc5ccccc5)CC4)cccc3n2CCNCc2ccccc2)c1.O=C(O)C(F)(F)F | 99 | 99 | 2 |
| O=C(/C=C/c1ccc(Cl)cc1)NCCCCCN1CCCN(C(=O)Nc2ccc(Cl)c(C(F)(F)F)c2)CC1 | 95 | 1 | 54 |
| CN1CCCN(Cc2ccc(-c3ccc(NC(=O)c4ccc(Cl)cc4)cc3)cc2)CC1.O=C(O)C(F)(F)F | 96 | 67 | 58 |
| CC(C)OCCCNC(=O)c1nc(-c2cccc(C(F)(F)F)c2)sc1C(C)C | 94 | 34 | 0 |
| COc1ccccc1-c1nc2nc(N)nc(N)c2nc1-c1ccccc1OC | 84 | 1 | 27 |
| O=C(Nc1ccc(N2CCN(C(=O)/C=C/c3ccccc3)CC2)c(Cl)c1)c1ccc([N+](=O)[O-])o1 | 97 | 90 | 98 |
| O=C(c1cc(-c2cccs2)n[nH]1)N1CCN(S(=O)(=O)c2ccc(Cl)cc2)CC1 | 96 | 95 | 0 |
| Cl.Nc1c2c(nc3ccc(C(=O)Nc4cc(I)c(O)c(I)c4)cc13)CCCC2 | 96 | 64 | 14 |
| O=C(NC1c2ccccc2Oc2ccccc21)c1ccccc1O | 95 | 0 | 0 |
| O=C(CCC1CCCCC1=O)c1ccccc1 (configuration not stated) | 91 | 3 | 0 |
| CCc1c(CCNCCCC(C)CCNCCc2ccc(OC)c(OC)c2CC)ccc(OC)c1OC.Cl (configuration not stated) | 100 | 27 | 99 |
| O=C(CSc1nccn1C1CCCC1)Nc1cc(C(F)(F)F)ccc1Cl | 96 | 94 | 0 |
| COc1cc(NC(=O)/C=C/c2ccccc2Cl)cc(OCCN2CCC(O)(c3ccccc3)CC2)c1.O=C(O)C(=O)O | 100 | 46 | 48 |
| Br.CC1(C)NC(N)=NC(=N)N1OCCNCc1ccc(Cl)cc1 | 95 | 0 | 5 |
| CCOc1cc(C(=O)NCc2cccc(C(F)(F)F)c2)ccc1-c1nc2cc(Cl)ccc2[nH]1 | 88 | 31 | 7 |
| COc1ccc(NC(=O)[C@H](Cc2ccccc2)Nc2cc(C)nc(NCC3CCCCC3)n2)cc1.O=C(O)C(F)(F)F | 100 | 83 | 9 |
| Cl.Clc1ccc(C2CCN(CCCOc3ccc4c(c3)CCNCC4)CC2)cc1 | 98 | 28 | 93 |
| NC1=NC(c2ccccc2)(c2ccccc2)C(=O)N1Cc1ccccc1Br.O=CO | 93 | 38 | 36 |
| Oc1ccc(Nc2nc(NCc3ccco3)c3ccccc3n2)cc1 | 100 | 78 | 7 |
| COc1cccc(C2CCN(CCN3CCC(CNC(=O)c4ccc(-c5ccc(C(F)(F)F)cc5)cc4)CC3)CC2)c1 | 100 | 42 | 41 |
| CCCc1cc(C)ccc1OCCCON1C(NC(=O)OCC)=NC(NC(=O)OCC)=NC1(C)C | 95 | 97 | 62 |
| CC1CCN(CC[C@H]2CCCN2S(=O)(=O)c2cccc(NC(=O)c3ccc(-c4ccccc4)cc3)c2)CC1 | 87 | 36 | 38 |
| COc1ccc(O)c(Cc2cnc3nc(N)nc(N)c3c2C)c1.O=C(O)C(F)(F)F | 94 | 74 | 56 |
